EPAC1 ag val – validation of human EPAC1 agonists. AID 1645883. Potency, µM, for inactives: max response, positive = active, most hits filed as activators. O95398. EPAC1 Rap1b BODIPY-GDP exchange, fluorescence. actives 1% (n = 16,000); also: nearly all actives have a fitted effect of over 70% in size
Target sequence (O95398 whole entry, looked up): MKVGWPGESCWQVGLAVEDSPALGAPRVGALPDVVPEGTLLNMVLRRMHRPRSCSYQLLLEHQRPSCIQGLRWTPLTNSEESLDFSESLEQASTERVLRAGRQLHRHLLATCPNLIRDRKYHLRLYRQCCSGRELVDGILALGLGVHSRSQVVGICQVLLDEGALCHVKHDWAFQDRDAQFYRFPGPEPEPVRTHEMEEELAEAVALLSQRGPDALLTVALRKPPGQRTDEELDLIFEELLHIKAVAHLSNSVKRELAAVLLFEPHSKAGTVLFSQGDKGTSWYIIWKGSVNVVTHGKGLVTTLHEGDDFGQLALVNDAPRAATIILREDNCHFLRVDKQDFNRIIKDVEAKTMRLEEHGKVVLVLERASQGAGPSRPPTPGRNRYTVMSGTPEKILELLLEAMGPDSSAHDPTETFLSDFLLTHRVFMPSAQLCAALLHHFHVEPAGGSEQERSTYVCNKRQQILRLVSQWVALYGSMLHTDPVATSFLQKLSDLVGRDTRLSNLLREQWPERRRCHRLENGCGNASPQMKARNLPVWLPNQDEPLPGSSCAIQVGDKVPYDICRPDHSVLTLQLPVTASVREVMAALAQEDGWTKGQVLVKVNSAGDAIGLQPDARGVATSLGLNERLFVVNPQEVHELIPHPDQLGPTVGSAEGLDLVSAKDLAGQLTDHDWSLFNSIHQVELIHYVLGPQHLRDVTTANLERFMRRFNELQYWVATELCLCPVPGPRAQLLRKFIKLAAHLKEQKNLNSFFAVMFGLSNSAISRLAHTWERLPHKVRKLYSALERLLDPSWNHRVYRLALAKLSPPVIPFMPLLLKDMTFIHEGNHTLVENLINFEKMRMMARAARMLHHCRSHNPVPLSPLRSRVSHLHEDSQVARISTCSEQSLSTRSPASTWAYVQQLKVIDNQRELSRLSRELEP
EPAC2 ant val – validation of human EPAC2 antagonists. Q8WZA2. EPAC2 Rap1B BODIPY-GDP exchange, fluorescence. Potency, µM (series often up to 112 µM), for the others: top-dose activity, negative = inhibition, most hits filed as inhibitors. actives 1.7% (n = 16,000). AID 1645886;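 also: 100% = activation by cAMP agonist control; nearly all actives have a fitted effect of over 40% in size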
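Fluorescent exchange read-out: 100 nM EPAC2 with 250 nM RAP1B–BODIPY-GDP and 50 uM GDP; BODIPY-GDP release lowers fluorescence. Read at 480/540 nm every 5 min for 30 min at room temperature; normalized to 6.5 mM cAMP.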
* marks the source's active call; other numbers are inactive results; ? = inconclusive; nt = no result given; ! = not active in a repeat; [ ] = dose if it differs, or a comment. In the library only some 3.1% were active in any assay of this set; here they are far more common. Calls follow the shape of the dose curve; as a rule, active = well fitted curve in the direction sought with a large enough effect; inconclusive = small, poorly fitted or top-dose-only effect, or another doubt; inactive = no such curve, though single readings can be large; an effect the other way counts as inactive or inconclusive. Unless noted, % is scaled to controls: 0 for no effect and ±100 for the full control effect; potency is read from the fitted curve at half-maximal effect.

SMILES	EPAC1 ag val	EPAC2 ant val
Fc1ccc(N2CCN(Cc3ccc4c(c3)CN(Cc3cccn3-c3cccnc3)CCO4)CC2)cc1	0%	-20%
COC[C@H](c1ccc(C(F)(F)F)cc1)N1CCN(C2(C)CCN(C(=O)c3c(C)ncnc3C)CC2)C[C@H]1C	-33%	-1%
Cc1[nH]c2ccccc2c1/C=C/c1ccc2ccccc2n1	100µM*	-14%
CN1CCN(c2nc(-c3ccc(N(C)C)cc3)nc3ccccc23)CC1	-8%	-4%
COc1cccc(-c2nc3cc(SC)ccc3cc2CN(C(=O)c2csc(C)n2)C2CC2)c1	-2%	16µM*
COc1ccc(C(=O)N2CCC3(CCCN(c4ccncc4)C3)CC2)cc1	6%	-25%
O=C1OC(c2ccc(O)cc2)(c2ccc(O)cc2)c2ccccc21	?	35µM*!
COc1ccc(-c2nc3cnc(N(C)C)nc3n(-c3ccccc3)c2=O)cc1	-94%	30%
C=CCCCCCCCCCCCC(O)CC(O)COC(C)=O (stereo unspecified)	-118%	?
O=C(O)c1ccccc1[O-].O=C(O)c1ccccc1[O-].[Zn+2]	3%	4%
CN1CCN(CCCN2c3ccccc3Sc3ccccc32)CC1	9%	3%
COc1ccc(C(=O)c2ccccc2O)c(O)c1	-4%	45µM*!
NC(=NCCCCCCN=C(N)/N=C(\N)Nc1ccc(Cl)cc1)/N=C(\N)Nc1ccc(Cl)cc1	-13%	79µM*!
O=C(OC[C@H]1O[C@@H](OC(=O)c2cc(O)c(O)c(OC(=O)c3cc(O)c(O)c(O)c3)c2)[C@H](OC(=O)c2cc(O)c(O)c(OC(=O)c3cc(O)c(O)c(O)c3)c2)[C@@H](OC(=O)c2cc(O)c(O)c(OC(=O)c3cc(O)c(O)c(O)c3)c2)[C@@H]1OC(=O)c1cc(O)c(O)c(OC(=O)c2cc(O)c(O)c(O)c2)c1)c1cc(O)c(O)c(OC(=O)c2cc(O)c(O)c(O)c2)c1	-126%	22µM*
O=c1c(-c2ccc(O)cc2)coc2cc(O)cc(O)c12	-5%	-18%
CC1(C)C(\C=C/C=C\C=C/C=C2/N(CCCCS(=O)(=O)O)c3ccc4ccccc4c3C2(C)C)=[N+](CCCCS(=O)(=O)[O-])c2ccc3ccccc3c21	?	-28%
CC(C)CC1C(=O)N2CCCC2C2(O)O[C@@](NC(=O)C3C=C4c5cccc6[nH]c(Br)c(c56)CC4N(C)C3)(C(C)C)C(=O)N12 (stereo partly specified)	?	-19%
O=c1c(-c2cc(F)cc(F)c2)nc2cnc(N3CCOCC3)nc2n1-c1ccccc1	112µM*	-9%
COC(=O)c1cc(CNC(=O)c2cccc(F)c2)cc(NC(=O)c2ccccc2OC)c1	20%	-25%
COC(=O)c1cc(CNC(=O)c2ccccc2OC)cc(NC(=O)c2ccccc2F)c1	21%	-29%
CCOC(=O)C1=C(C)NC(C)=C(C(=O)OCC)C1c1ccccc1C=CC(=O)OC(C)(C)C	-59%	-24%
Cc1cc(C)c2c(C)ccnc2c1	26%	-4%
CCOC(=O)N1CCN(Cc2ccc3c(c2)CN(C(=O)c2cc(-c4ccccc4)on2)CCO3)CC1	7%	-17%
O=c1c(-c2ccc(F)cc2)nc2cnc(Nc3ccccc3)nc2n1Cc1cccs1	100µM*	?
CCCCCCC(=O)O[C@H]1CC[C@H]2[C@@H]3CCc4cc(O)ccc4[C@H]3CC[C@]12C	-111%	-19%
SMILES	EPAC1 ag val	EPAC2 ant val
COc1ccc(-c2nc3cnc(Nc4ccccc4)nc3n(Cc3cccs3)c2=O)cc1	-10%	-11%
Nc1ncnc2c1nc(Br)n2[C@@H]1O[C@H]2COP(=O)(O)O[C@@H]2[C@@H]1O	?	1.3µM*
COc1ccc(-n2c(=O)c(-c3ccc(Cl)cc3)nc3cnc(N(C)C)nc32)cc1	100µM*	13%
COc1ccccc1-n1cc(C(=O)NCCN2Cc3ccccc3OC(c3ccsc3)C2)cn1 (stereo unspecified)	9%	?
O=C(c1cccc(F)c1)N1CCC2(CC1)CCN(c1cccc(-c3ccccc3)c1)CC2	-6%	-17%
O=C1O/C(=C/Br)CCC1c1cccc2ccccc12 (stereo unspecified)	-1%	4µM*
Cc1cnc(SCc2ccccn2)nc1C1CCCN(C(=O)c2ccc3c(c2)OCO3)C1 (stereo unspecified)	13%	-37%
COc1ccc(-n2c(=O)c(-c3cccs3)nc3cnc(Nc4cccc(OC)c4)nc32)cc1	100µM*	28%
CC(C)=CCc1c(O)cc2occ(-c3ccc4c(c3)OCO4)c(=O)c2c1O	?	-25%
CCCc1c(OCCCCc2nn[nH]n2)ccc(C(C)=O)c1O	10%	8.9µM*!
CC(C)CN(C[C@@H](O)[C@H](Cc1ccccc1)NC(=O)O[C@@H]1CCOC1)S(=O)(=O)c1ccc(N)cc1	-13%	-5%
COc1ccc2c(c1)-c1nc(-n3ncc(C(=O)N(C)CC4CCCN(C)C4)c3C)ncc1CC2 (stereo unspecified)	-24%	13%
NC(N)=NCC1COC2(CCCCC2)O1 (stereo unspecified)	-16%	-4%[56.6 µM]
Cc1nc2cc(NC(=O)[C@@H]3C[C@@H](Sc4ccccn4)CN3Cc3cccc(Cl)c3)ccc2s1	2%	6%
CC(CN1c2ccccc2Sc2cccnc21)N(C)C (stereo unspecified)	-16%	16%
Cc1cnc(C)c(-c2ccc3c(c2)CC(CNC(=O)Cc2c(C)[nH]c4ccccc24)O3)n1 (stereo unspecified)	-7%	-17%
CCCCC(=O)OCC(=O)[C@]1(O)Cc2c(O)c3c(c(O)c2[C@@H](O[C@H]2C[C@H](NC(=O)C(F)(F)F)[C@H](O)[C@H](C)O2)C1)C(=O)c1c(OC)cccc1C3=O	-8%	-4%
Cc1nn(C)c(Cl)c1CN1CCOc2ccc(CN3CCC(Oc4cccnc4)CC3)cc2C1	-22%	-6%
Cc1cc(-c2ccc(N=Nc3ccc4c(S(=O)(=O)O)cc(S(=O)(=O)O)c(N)c4c3O)c(C)c2)ccc1N=Nc1ccc2c(S(=O)(=O)O)cc(S(=O)(=O)O)c(N)c2c1O	-10%	32µM*!
CC(C)=CCc1c2c(c3occ(-c4ccc(O)cc4)c(=O)c3c1O)C=CC(C)(C)O2	-170%	32µM*
Cc1c(C(=O)NCc2cccc(F)c2)sc2ncnc(NCC3CCCO3)c12 (stereo unspecified)	-11%	3%
CC(C)N=C(N)/N=C(\N)Nc1ccc(Cl)cc1	-17%	-10%[56.6 µM]
O=c1c(O)c(-c2cccc(O)c2)oc2ccccc12	-10%	-16%
Cc1c(C(=O)NCC2(N3CCOCC3)CCCC2)cnn1-c1nccc(-c2ccccc2F)n1	1%	3%
COc1ccc(C(=O)N2CCC3(CC2)CN(c2ccncc2)C3)cc1	100µM*	-30%
SMILES	EPAC1 ag val	EPAC2 ant val
Cc1oc(-c2ccccc2NC(=O)C2CCC2)nc1CNC(=O)c1c(F)ccc(F)c1F	-1%	-7%
Clc1ccc(C(c2ccccc2Cl)C(Cl)Cl)cc1 (stereo unspecified)	?	14µM*!
C/C1=C2N=C(/C=C3N=C(/C(C)=C4\[N-]C(C(CC(N)=O)C4(C)CCC(=O)NCC(C)OP(=O)([O-])OC4C(CO)OC(n5cnc6cc(C)c(C)cc65)C4O)C4(C)N=C1C(CCC(N)=O)C4(C)CC(N)=O)C(CCC(N)=O)C\3(C)C)C(CCC(N)=O)C/2(C)CC(N)=O.[CH3-].[Co+3] (stereo unspecified)	2%	10µM*
O=C(c1cccc(F)c1)N1CCC2(CCCN(c3cccc(-c4ccccc4)c3)C2)CC1	100µM*	-19%
O=C(Nc1ccc(S(=O)(=O)N2CCOCC2)cc1)c1cc(Cl)ccc1NS(=O)(=O)c1ccc(Cl)s1	-2%	?
Oc1ccc(/C=C\c2cc(O)cc(O)c2)cc1	-17%	28µM*
COc1ccc(O)c(CN2CCC3(CC2)c2ccccc2[C@@H](NC(=O)c2cccc(F)c2)[C@@H]3OC)c1	19%	-3%
O=C(Oc1ccccc1)N1CCC2(CC1)CCN(c1cccc(-c3ccccc3)c1)CC2	19%	-14%

Screens deposited in PubChem by National Center for Advancing Translational Sciences (NCATS).
